The supplement of paper PMC8047044
Structures can show the parent of a compound that is named as a salt.

Tests used:
[1] = system: Neuro-2a; experiment: neurite formation score, plate-normalized to DMSO control mean 5.04 (score (0-8 scale)); higher = more or longer neurites; conditions: 1 µM
Method: (§1)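 Neuro-2a mouse neuroblastoma cells in PLL-coated 96-well plates were pre-treated for 1 h in DMEM(+) with each kinase inhibitor at 1 µM, then switched to serum-free DMEM(-) with inhibitor to induce neurite outgrowth and fixed about 2-3 h later. Three blinded observers scored neurite formation from 0 (no neurites) to 8 (long neurites on almost all cells).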

[2] = system: Neuro-2a; experiment: as above; conditions: 0.1 µM
Method: as §1, with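 “at 0.1” for “at 1”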

Compound	neurite formation score [1]	neurite formation score [2]
CN(C)c1nc2c(Br)c(Br)c(Br)c(Br)c2[nH]1	5.02	5.25
CCCCCCCCCCCCCCCCOP(=O)([O-])OCC[N+](C)(C)C [Miltefosine]	5.63	2.58
Cn1cnc(-c2cc3nccc(Oc4ccc(NC(=S)NC(=O)Cc5ccccc5)cc4F)c3s2)c1	3.69	4.92
CS(=O)(=O)N1CCN(Cc2cc3nc(-c4cccc5[nH]ncc45)nc(N4CCOCC4)c3s2)CC1 [GDC-0941 dimethanesulfonate]	2.8	2.09
CC[C@@H]1C(=O)N(C)c2cnc(Nc3ccc(C(=O)N[C@H]4CC[C@H](N5CCN(CC6CC6)CC5)CC4)cc3OC)nc2N1C(C)C [BI6727 (Volasertib)]	5.29	4.25
CNC(=O)Nc1ccc(-c2nc(N3CC4CCC(C3)O4)c3cnn(C4CCC5(CC4)OCCO5)c3n2)cc1	3.54	4.75
FC(F)(F)c1ccc(CNc2ccc(Cc3c[nH]c4ncccc34)cn2)cc1	3.54	5.08
N[C@@H]1CCCN(c2c(/C=C3\SC(=O)NC3=O)cccc2-c2ccccc2)C1	5.36	5.25
CC(=O)Nc1cccc(-n2c(=O)n(C3CC3)c(=O)c3c(Nc4ccc(I)cc4F)n(C)c(=O)c(C)c32)c1 [Trametinib DMSO solvate]	5.02	4.92
CC[C@H](CO)Nc1nc(NCc2ccccc2)c2ncn(C(C)C)c2n1 [Roscovitine (Seliciclib,CYC202)]	4.57	4.38
CC(C)(C)c1nc2c3cc[nH]c(=O)c3c3cc(F)ccc3c2[nH]1 [Pyridone 6]	3.69	5.25
COc1cc(N2CCC(N(C)C)CC2)ccc1Nc1ncc(Cl)c(Nc2ccccc2P(C)(C)=O)n1	4.57	4.38
O=c1cc(N2CCOCC2)oc2c1ccc1ccccc12	4.8	4.42
C1=N/C2=N/c3ccc(OCCN4CCCC4)c(c3)COC/C=C/COCc3cccc(c3)C(=C1)N2 [Pacritinib]	2.29	4.92
CC(C)n1nc(-c2cc3cc(O)ccc3[nH]2)c2c(N)ncnc21	3.47	4.76
O=C1c2ccccc2-c2n[nH]c3cccc1c23	4.02	3.92
CC(C)(C)c1ccc(S(=O)(=O)/C=C/C#N)cc1	4.21	4.75
Cc1c(CN2CCN(C(=O)[C@H](C)O)CC2)sc2c(N3CCOCC3)nc(-c3cnc(N)nc3)nc12	4.21	4.42
CC(=O)Nc1nc(C)c(-c2ccc(Cl)c(S(=O)(=O)NCCO)c2)s1	4.57	3.88
N#Cc1c(NC(=O)c2cccc3ccccc23)sc2c1CCCC2	0.543	0.751
O=C(NCc1ccccc1)c1csc(Nc2ccncn2)n1 [Thiazovivin]	4.57	4.88
C[C@@H]1COCCN1c1cc(C2(S(C)(=O)=O)CC2)nc(-c2cccc3[nH]ccc23)n1	4.57	4.71
N=C(N)NC(=N)NCCc1ccccc1 [Phenformin HCl]	4.8	4.76

Compound	neurite formation score [1]	neurite formation score [2]
NC1(c2ccc(-c3nc4ccn5c(=O)[nH]nc5c4cc3-c3ccccc3)cc2)CCC1 [MK-2206 dihydrochloride]	4.24	4.71
CO[C@H]1C[C@@H]2CC[C@@H](C)[C@@](O)(O2)C(=O)C(=O)N2CCCC[C@H]2C(=O)O[C@H]([C@H](C)C[C@@H]2CC[C@@H](OP(C)(C)=O)[C@H](OC)C2)CC(=O)[C@H](C)/C=C(\C)[C@@H](O)[C@@H](OC)C(=O)[C@H](C)C[C@H](C)/C=C/C=C/C=C/1C [Ridaforolimus (Deforolimus, MK-8669)]	4.21	1.42
CCCCOc1c(C(=O)c2c(F)cc(C)cc2F)c[nH]c2nncc1-2	5.29	4.92
C=CC(=O)Nc1cccc(Oc2nc(Nc3ccc(N4CCN(C)CC4)cc3)ncc2Cl)c1	5.96	4.25
O=C(c1ccc(F)c(F)c1Nc1ccc(I)cc1F)N1CC(O)([C@@H]2CCCCN2)C1 [Cobimetinib]	3.24	4.71
Cc1cc(N2CCOCC2)cc2[nH]c(-c3c(NC[C@@H](O)c4cccc(Cl)c4)cc[nH]c3=O)nc12	3.57	4.71
Cc1cnc(NC(=O)Nc2cc(Br)c(C)cc2OC[C@@H]2CNCCO2)cn1	4.96	4.58
CNC(=O)c1nn(C)c2c1C(C)(C)Cc1cnc(Nc3ccc(N4CCN(C)CC4)cc3)nc1-2	3.29	4.58
CCc1cc(Nc2nccc(-c3c(-c4ccc(OC)c(C(=O)Nc5c(F)cccc5F)c4)nc4ccccn34)n2)c(OC)cc1N1CCC(N2CCN(S(C)(=O)=O)CC2)CC1	4.91	4.71
CN(C[C@@H]1COCCO1)S(=O)(=O)Nc1ccc2ccc3ncc(-c4cnn(C)c4)cc3c(=O)c2c1	5.29	4.25
CCn1cc(-c2ccnc3[nH]c(-c4cccc(CN(C)C)c4)cc23)c(-c2ccc(NC(=O)N(C)C)cc2)n1	4.69	5.25
Clc1ccc(Nc2nnc(Cc3ccncc3)c3ccccc23)cc1 [Vatalanib (PTK787) 2HCl]	3.91	3.71
CC(C)(C)c1cnc(CSc2cnc(NC(=O)C3CCNCC3)s2)o1	4.57	4.38
Cc1ccc(NC(=O)c2ccc(CN3CCN(C)CC3)cc2)cc1Nc1nc(-c2cccnc2)cs1 [Masitinib (AB1010)]	4.24	4.38
CCn1c(=O)c(-c2ccc(-c3cncs3)cc2Cl)cc2cnc(Nc3ccc(N4CCN(C)CC4)cc3)nc21	4.96	4.25
CCOc1ccc(Nc2ccc(/C(=C3C=C/C(=[N+](/CC)Cc4cccc(S(=O)(=O)[O-])c4)C=C/3C)c3ccc(N(CC)Cc4cccc(S(=O)(=O)O)c4)cc3C)cc2)cc1 [Brilliant Blue G]	5.21	2.08
CCOc1ccn(-c2ccc(F)cc2)c(=O)c1C(=O)Nc1ccc(Oc2ccnc(N)c2Cl)c(F)c1	5.24	4.21
O=c1sn(-c2cccc3ccccc23)c(=O)n1Cc1ccccc1 [Tideglusib]	4.21	5.08
COc1cc(Nc2ncc(F)c(Nc3ccc4c(n3)N(COP(=O)(O)O)C(=O)C(C)(C)O4)n2)cc(OC)c1OC [Fostamatinib (R788)]	4.8	3.76
NC1(Cc2ccc(Cl)cc2)CCN(c2ncnc3[nH]ccc23)CC1	5.63	4.92
Oc1cccc(-c2nc(N3CCOCC3)c3oc4ncccc4c3n2)c1	5.24	4.04
Cn1cc(-c2ccc3nnc(C(F)(F)c4ccc5ncccc5c4)n3n2)cn1	4.02	4.25
Cc1cc([C@@H](C)Nc2ccccc2C(=O)O)c2nc(N3CCOCC3)cc(=O)n2c1	4.57	4.54

Compound	neurite formation score [1]	neurite formation score [2]
Nc1ncnc2c1c(-c1cccc(OCc3ccccc3)c1)cn2C1CC(CN2CCC2)C1 (stereo not drawn)	3.24	4.71
Nc1cccc(-c2cc3c(Oc4cccc(O)c4)ncnc3[nH]2)c1	1.88	3.75
COc1ccc(-c2cc3c(C)nc(N)nc3n([C@H]3CC[C@H](OCCO)CC3)c2=O)cn1	3.96	4.92
Cc1nc(NC(=O)N2CCC[C@H]2C(N)=O)sc1-c1ccnc(C(C)(C)C(F)(F)F)c1	5.24	5.21
CN(C)CCSSCCNC(=O)C1CCN(C(=O)CSc2ccc(Cl)cc2)CC1	3.63	4.58
Cc1cc(Nc2cc(N3CCN(C)CC3)nc(/C=C/c3ccccc3)n2)n[nH]1 [ENMD-2076 L-(+)-Tartaric acid]	3.8	4.76
COc1cc2ncnc(Sc3nnc(C)s3)c2cc1OC	4.96	4.25
CC(C)CCN1c2nc(Nc3cc(F)c(O)c(F)c3)ncc2N(C)C(=O)C1C (stereo not drawn)	4.21	3.42
CN1CCN(C2CCN(C(=O)Nc3cc(Oc4ccc(NC(=O)C5(C(=O)Nc6ccc(F)cc6)CC5)c(F)c4)ccn3)CC2)CC1 [Golvatinib (E7050)]	4.14	3.76
O=C(CCCCCCC(=O)Nc1ccc(I)cc1)NO [4-iodo-SAHA]	5.21	4.42
CCN(CCO)CCCOc1ccc2c(Nc3cc(CC(=O)Nc4cccc(F)c4)[nH]n3)ncnc2c1 [Barasertib (AZD1152-HQPA)]	4.69	4.58
CNc1nc(Nc2cnn(C3CCN(C4COC4)CC3F)c2Cl)ncc1C(F)(F)F (stereo not drawn)	4.88	4.75
COc1cc2nccc(Oc3ccc(NC(=O)C4(C(=O)Nc5ccc(F)cc5)CC4)cc3)c2cc1OC [Cabozantinib malate (XL184)]	2.29	4.92
CCN1CCN(Cc2ccc(-c3cc4c(N[C@H](C)c5ccccc5)ncnc4[nH]3)cc2)CC1	2.57	4.54
CCc1cnn2c(NCc3ccc[n+]([O-])c3)cc(N3CCCC[C@H]3CCO)nc12	3.14	3.42
CC1=C(C(=O)Nc2cc3cn[nH]c3cc2F)C(c2ccc(C(F)(F)F)cc2)CC(=O)N1 (stereo not drawn)	0.236	4.21
COc1cc(F)c(F)c(Nc2ccc(I)cc2F)c1NS(=O)(=O)C1(C[C@H](O)CO)CC1 [Refametinib]	4.14	3.42
C=CC(=O)Nc1cccc(Nc2nc(Nc3ccc(NC4CN(CCF)C4)cc3OC)ncc2C(F)(F)F)c1	4.88	4.08
COc1ccc(-c2ccc3c(N4CCOCC4)nc(N4C[C@@H](C)O[C@@H](C)C4)nc3n2)cc1CO	4.36	4.25
C=CC(=O)Nc1cc2c(Nc3ccc(F)c(Cl)c3)ncnc2cc1OCCCN1CCOCC1 [Canertinib (CI-1033)]	4.57	4.71
COc1cc(-c2cc(-c3cccc(O)c3)cnc2N)cc(OC)c1OC	3.88	4.08
Nc1nc(Nc2ccc3c(c2)CCC(N2CCCC2)CC3)nn1-c1cc2c(nn1)-c1ccccc1CCC2 (stereo not drawn)	4.24	4.54
C=CC(=O)Nc1cccc(Nc2nc(Nc3ccc(N4CCN(C(C)=O)CC4)cc3OC)ncc2C(F)(F)F)c1	4.24	3.71
